Screening results as filed in PubChem BioAssay.
Only some compounds are listed: those with a hit (about 3.7% of all), similar ones and a draw of the others.
MazEF act: MazEF (E. coli) toxin RNase activation; P0AE70; FAM/BHQ RNA-DNA oligo cleavage fluorescence, 5 h; activation, % at 20 µM; 350,000 compounds, 0.32% hits; in the data active = activation above about 50%
Anthrax LF inh2: inhibitors of Bacillus anthracis lethal factor protease | multiplex microsphere protease cleavage assay, LF | inhibition, % at 10 µM | P15917 | 360,000 compounds, 0.12% hits | AID 588501
BoNT A protease: inhibitors of Botulinum neurotoxin A light chain protease. 360,000 compounds, 0.17% hits. AID 588499. multiplex microsphere protease substrate cleavage, flow cytometry. inhibition, % at 10 µM
Autofluor counter: counter-screen for toxin protease inhibitors: compound fluorescence. compound autofluorescence counterscreen, microsphere flow cytometry; active compounds read high. fluorescence intensity (no concentration beside the values). 360,000 compounds, 3.1% hits; in the data active = fluorescence intensity above about 16000; inconclusive = no clear call, values can overlap the other calls
BoNT-F LC inh: inhibitors of Botulinum neurotoxin F light chain protease. 360,000 compounds, 0.22% hits. inhibition, % at 10 µM. AID 588497. Multiplex microsphere protease cleavage assay, flow cytometry; in the data active = inhibition above about 35%, passing the limit was not always enough; inconclusive = no clear call, values can overlap the other calls
Each line names hits and unclear results; the compound was inactive in the other large screens. Cut-off read from the data, not from the text of the source, unless noted: active = inhibition above about 30%; inconclusive = no clear call, values can overlap the other calls; inactive = below that.

FC(F)(F)c1cc(C(F)(F)F)c2ccc(Oc3ccccc3)nc2n1	none
O=C(NCCCCc1ccccc1)c1ccc(F)cc1	BoNT-F LC inh inconclusive
COc1cccc(CN(CC(=O)NCC2CCCO2)C(=O)CNS(=O)(=O)c2ccccc2)c1 (stereo unspecified)	Autofluor counter 16841
O=C(CN1C(=O)NC(c2ccccc2)(c2ccccc2)C1=O)NCc1ccc(F)cc1	none
CCC1C(=O)N(C)CCc2ccccc21 (stereo unspecified)	none
Cc1ccc(OCCNC(=O)[C@H]2O[C@@H](n3cnc4c(N)ncnc43)[C@H](O)[C@@H]2O)cc1C	none (no result: MazEF act)
CC(=O)Nc1ccc(S(=O)(=O)N2CCN(S(=O)(=O)c3ccc(NC(C)=O)cc3)CC2)cc1	none
Cc1ccc(CC(NC(=O)c2ccccc2)C(=O)NC(C)C(=O)O)cc1 (stereo unspecified)	Autofluor counter 21689
CC(C)COC(=O)N(C)C[C@H]1OCc2cnnn2CCCC(=O)N([C@H](C)CO)C[C@@H]1C	none
CCOC(=O)c1[nH]c(C)c(C(=O)NC(C)CC)c1C (stereo unspecified)	none
CC1(C)Cc2c(sc3ncnc(N)c23)CO1	Autofluor counter 18415
Cc1cc(C(C)(C)C)cc(S(=O)(=O)Nc2ccc(O)c(C(=O)O)c2)c1C	BoNT A protease inconclusive, Autofluor counter 20140
Cc1nc2ccc(NS(=O)(=O)c3c(F)cc(F)cc3Br)cc2s1	none
COC(=O)Cn1c2ccc(OC)cc2c2nc3ccccc3nc21	MazEF act 236
COC(=O)CN1C(=O)C2(C(C#N)=C(N)Oc3ccccc32)C2=C1CC(C)(C)CC2=O (stereo unspecified)	Autofluor counter 22010
CN(CC(=O)Nc1cccnc1)S(=O)(=O)c1cc(Cl)ccc1Cl	BoNT A protease inconclusive, Autofluor counter 25881
Cc1cc(C(=O)N2CCC(C(N)=O)CC2)c(C)o1	none
CC1CC1C(=O)OCC(=O)Nc1ccc(Cl)cn1 (stereo unspecified)	none
CCOC(=O)C1CCCN(CC(=O)NC2CC2)C1 (stereo unspecified)	Autofluor counter 16644
N#CC1=C2CCCCC2(O)NC1=O (stereo unspecified)	none
CC(=O)Nc1ccc(S(=O)(=O)N2CCCN(S(=O)(=O)c3ccc(C)cc3)CC2)cc1	Autofluor counter 27039
CCOC(=O)N1CCN(Cc2ccccc2F)CC1	Autofluor counter 20462
COc1ccccc1OC(C)C(=O)O (stereo unspecified)	Autofluor counter 20529
O=C(Oc1coc(CSc2nnc(NC(=O)C3CC3)s2)cc1=O)c1c(F)cccc1F	BoNT A protease 48
Cc1cccc(Cn2c(Cc3ccccc3)nc3ccccc32)c1	none
CCN(CC)S(=O)(=O)c1cc(NC(=O)Cn2cnc3ccccc3c2=O)ccc1C	Autofluor counter 16361
CC(=O)N1CCN(S(=O)(=O)c2cccc(C(=O)OCc3ccc(C(C)(C)C)cc3)c2)CC1	none
Cn1nc(-c2ccc(C(=O)N3CCN(CCO)CC3)cc2)c2ccccc2c1=O	BoNT A protease inconclusive, Autofluor counter 21691
ONC(=Nc1ccccc1)c1ccc(Cl)cc1	Autofluor counter 21077
Cc1cc(C(=O)CSc2nnc(-c3ccccc3)n2C)c(C)n1C	Autofluor counter 22200
Cc1cc(/C=N/n2cnnc2)c(C)n1-c1ccc(OCc2ccccc2F)cc1	none
Cc1ccc2c(c1)CCCN2C(=O)c1ccc2c(c1)OCO2	Autofluor counter 23514
CN1CCN(S(=O)(=O)c2ccc(-c3ccc(Cl)cc3)cc2)CC1	Autofluor counter 20018
Cc1ccc(S(=O)(=O)CCC(=O)OCC(=O)N2CCN(S(=O)(=O)c3ccc(Cl)cc3)CC2)cc1	none
COc1ccc(NC(=O)N(C)C[C@H]2Oc3cc(Br)ccc3S(=O)(=O)N([C@H](C)CO)C[C@@H]2C)cc1	none
CCOC(=O)c1ccc(NC(=O)Cn2nnc(-c3ccc(F)cc3)n2)cc1	Autofluor counter 23033
COC(=O)CSC(C(=O)Nc1ccc(C)c(C)c1)c1ccccc1 (stereo unspecified)	Autofluor counter 22778
COC(=O)C1=C(C)NC(=O)CC1c1ccc(F)c(Br)c1 (stereo unspecified)	BoNT A protease inconclusive, Autofluor counter 23452
CCOc1cc(CNC)ccc1OCC(=O)NC(C)(C)C	none
CC1(CCc2ccccc2)NC(=O)N(CC(=O)N2CCCCCC2)C1=O (stereo unspecified)	Autofluor counter inconclusive
COc1cccc(-c2cnc(C(O)c3ccc(F)c(C)c3)[nH]2)c1 (stereo unspecified)	none (no result: MazEF act)
CCOC(=O)c1sc(NC(=O)CSc2nnc(Cc3ccccc3)o2)c(C(=O)OCC)c1C	Autofluor counter 23789
NC(=O)C1(Nc2ccc(Br)cc2)CCCC1	none
O=C(c1ccccc1)n1c2ccccc2c(=O)n1-c1ccccc1CCl	none (no result: MazEF act)
